These sequences were tested on VDR:RXRa (NR concentration 270 nM, RXRa partner concentration 90 nM) (assay: PBM binding z-score (relative to random genomic background probes); higher = stronger binding; sequences stand for … in GC…GCGATTGACAGCGTAGAATGAAGG).
Procedure: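 Protein-binding microarray (Agilent 4x180K custom design, double-stranded 60-nt probes: 5' GC cap, 34-nt variable region, 24-nt constant primer region; full probe sequence given). Purified or IVT nuclear receptor:RXRα heterodimers (3:1 NR:RXRα, mostly 270:90 nM) or homodimers were incubated for 1 h in PBS with 2% milk and no ligand, then detected with Alexa488 antibodies. Fluorescence from o1-orientation probes (~5 replicates averaged) was converted to z-scores against 500 random hg19 background probes. Variable regions are seed direct-repeat (DR0–DR5) sites, all their single-nucleotide variants and half-site ablations.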

Q: For TCTAGTCGGTCACGGAGGTCACACACGACGGGTA, which PBM binding z-score is on record?
A: Its PBM binding z-score is 6.56.

Q: How did the PBM binding z-score turn out when CGAACGAGGGCATGAGTGGATAGCAAATGCCGAT was run?
A: The PBM binding z-score was 0.295.

Q: How did the PBM binding z-score turn out when ATCGAAAGGTCGTGAGGTGAGTAGACAGAAAGGC was run?
A: Its PBM binding z-score is 3.35.

Q: With TCGAGAAGGTTAGGGGCATTCAGAATGGCGTCGA as the sequence, how does the PBM binding z-score read?
A: The PBM binding z-score was 1.12.

Q: Which PBM binding z-score does the source give for TCGAGTAGGCTAGGGGCATTCAGAATGGCGTCGA here?
A: The PBM binding z-score was -0.094.

Q: CCGACAGGGGCATAAGGTTACCATAAGCCAGCCC was tested. Which PBM binding z-score did it give?
A: The PBM binding z-score was 1.1.

Q: GCATATAGGTAATACAAGGGGAAAGTCCGATTGT was tested. Which PBM binding z-score did it give?
A: The PBM binding z-score was -0.0932.

Q: With TAGCCTAGGTCCGATCGGGCCAGTATACGCTATA as the sequence, how does the PBM binding z-score read?
A: The PBM binding z-score was -0.91.

Q: CCTCGGAGGACAACAGGAGATCAGAGCTGCCAGA was tested. Which PBM binding z-score did it give?
A: The PBM binding z-score was -0.616.

Q: For TCGGCTAGGTCAGTTGGTCAGCTAACGAGCTGCC, which PBM binding z-score is on record?
A: The PBM binding z-score was 0.16.

Q: For ACTCACGGGTCAACGAGGTTATAGCACGCGTATA, which PBM binding z-score is on record?
A: The PBM binding z-score was 7.63.

Q: Which PBM binding z-score does the source give for TCTTGTAGATCAAAGGATAAGAAAGCCGAAGCCT here?
A: Its PBM binding z-score is 0.22.

Q: For GGAACGAGGGCAAGTTGATTGCAGAGTTTGATGG, which PBM binding z-score is on record?
A: Its PBM binding z-score is 0.675.

Q: For ATACCAAGGTGATCTTGAGGTCGTTGATACTAAC, which PBM binding z-score is on record?
A: The PBM binding z-score was 3.57.

Q: For TAGCCCAGGTCATTCAGGGGCCAGTATAGAAAGC, which PBM binding z-score is on record?
A: Its PBM binding z-score is 3.65.

Q: For ACAGACAGGTGAGTGAAGGTAACTTAGCTGGACG, which PBM binding z-score is on record?
A: Its PBM binding z-score is -0.357.

Q: How did the PBM binding z-score turn out when CATCCAAGGTCAGAGAGGTCAGTGAATGCCGAGT was run?
A: The PBM binding z-score was 7.55.

Q: How did the PBM binding z-score turn out when TCTATTAGTTGATAAGGGCAACCGAAACAGCGGA was run?
A: Its PBM binding z-score is 0.713.

Q: For TCATATAGGTAATACAGGTGAAAGGCGGCATCTA, which PBM binding z-score is on record?
A: The PBM binding z-score was 1.17.

Q: For ACTCGGAGGACAAAGGTCAAAGCTACGCCAGTGA, which PBM binding z-score is on record?
A: Its PBM binding z-score is 4.8.

Q: ATATGTAGGTTATCGGGTTATTCAGTTTGCGCAT was tested. Which PBM binding z-score did it give?
A: Its PBM binding z-score is 3.47.

Q: How did the PBM binding z-score turn out when CTAGAAAGGTCGTGCTCAGGTGAGTATACCAAAC was run?
A: Its PBM binding z-score is 3.1.

Q: CCGACCGGGGCAGAAAGGTTACCATACCATCCGG was tested. Which PBM binding z-score did it give?
A: Its PBM binding z-score is 1.5.

Q: Which PBM binding z-score does the source give for CCTCGGAGGACAACAGGAGGTAAGAGCTGCCAGA here?
A: Its PBM binding z-score is -0.357.

Q: With TCTTCTAGATCAGCAGGTTAAGAAAGCTGGCCAA as the sequence, how does the PBM binding z-score read?
A: Its PBM binding z-score is 0.175.

Q: With AGAATGAGGTTACAAAAGATCAGGGAAACGCTTG as the sequence, how does the PBM binding z-score read?
A: Its PBM binding z-score is 1.24.

Q: With ATCTCTAGGTAAAGTTCAGAGAAAGATCGATAGA as the sequence, how does the PBM binding z-score read?
A: Its PBM binding z-score is 1.41.

Q: Which PBM binding z-score does the source give for CCTTACGGGTCACTCCAGGTTACAGCATCGGAGT here?
A: Its PBM binding z-score is 3.95.

Q: For ATATGTAGGTTAAGGGTAATTCAGGTTGGTTCGC, which PBM binding z-score is on record?
A: The PBM binding z-score was 1.61.

Q: Which PBM binding z-score does the source give for CGAACTAGGTCAGAACGGGACAGTGAAGGATGAT here?
A: Its PBM binding z-score is 0.281.

Q: For CGAGCTAGGTCAAGGACAGTGAATCTCCGCACGC, which PBM binding z-score is on record?
A: The PBM binding z-score was 0.904.

Q: For CCTAGCAGGCCAGGGTCACTGAAGCATTTCGCTT, which PBM binding z-score is on record?
A: The PBM binding z-score was 2.68.

Q: Which PBM binding z-score does the source give for ACTCAAAGTTCAGGACGAGGTAACGTAAAGCACG here?
A: The PBM binding z-score was 3.22.

Q: How did the PBM binding z-score turn out when GCTGGTAGGTCAGGTTGGTCAGCTAACGGGTACG was run?
A: Its PBM binding z-score is 1.04.

Q: For TCTTGGAGATCAAGCAGGTTAAGAAAGCCTGAGT, which PBM binding z-score is on record?
A: The PBM binding z-score was 1.04.

Q: How did the PBM binding z-score turn out when CCAGACAGGTGACAGGTAACTCAGTCTGGTACGC was run?
A: The PBM binding z-score was -0.206.

Q: GCGACTGGAGCAAAGCAGGTTACCATAAGGTTGG was tested. Which PBM binding z-score did it give?
A: Its PBM binding z-score is -0.418.

Q: How did the PBM binding z-score turn out when CCGACGGGGGCATAAGGTTACCATAAGCCAGCCC was run?
A: The PBM binding z-score was 3.5.

Q: How did the PBM binding z-score turn out when TCGAGTAGGTTAGGGGCATACAGAATGGCGTCGA was run?
A: The PBM binding z-score was 0.604.

Q: How did the PBM binding z-score turn out when CCGACTGGGGCATAAGGATACCATAAGCCAGCCC was run?
A: Its PBM binding z-score is -0.657.

From the supplement of paper PMC6555819
